Assay [1] has as its target T1, Inhibitor of nuclear factor kappa-B kinase subunit epsilon (Homo sapiens) (UniProt Q14164).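 Note: reported values are averaged percent inhibition figures against human IKKε.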
T1 sequence (whole entry): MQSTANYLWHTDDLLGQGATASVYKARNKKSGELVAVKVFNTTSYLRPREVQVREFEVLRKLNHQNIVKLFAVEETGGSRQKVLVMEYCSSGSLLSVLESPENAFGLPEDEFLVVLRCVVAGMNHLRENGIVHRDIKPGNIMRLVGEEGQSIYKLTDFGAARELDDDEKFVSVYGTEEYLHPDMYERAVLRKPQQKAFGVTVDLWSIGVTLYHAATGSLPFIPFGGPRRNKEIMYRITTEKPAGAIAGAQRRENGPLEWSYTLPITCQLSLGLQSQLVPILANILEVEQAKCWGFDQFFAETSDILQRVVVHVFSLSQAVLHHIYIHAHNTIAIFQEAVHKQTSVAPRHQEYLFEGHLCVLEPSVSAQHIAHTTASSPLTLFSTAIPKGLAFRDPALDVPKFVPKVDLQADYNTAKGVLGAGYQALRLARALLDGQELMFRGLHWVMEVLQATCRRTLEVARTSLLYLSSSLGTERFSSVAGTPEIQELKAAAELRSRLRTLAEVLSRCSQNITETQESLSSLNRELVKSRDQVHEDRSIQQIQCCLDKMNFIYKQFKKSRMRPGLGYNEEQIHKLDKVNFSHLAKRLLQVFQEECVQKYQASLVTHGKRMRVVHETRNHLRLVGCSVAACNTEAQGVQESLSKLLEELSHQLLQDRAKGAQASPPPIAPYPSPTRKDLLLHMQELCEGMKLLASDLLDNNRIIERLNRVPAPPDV
The settings on record: at 1 µM.

The target in assay [2] is T2, Serine/threonine-protein kinase Nek1 (Homo sapiens) (UniProt Q96PY6).
T2 sequence (whole entry): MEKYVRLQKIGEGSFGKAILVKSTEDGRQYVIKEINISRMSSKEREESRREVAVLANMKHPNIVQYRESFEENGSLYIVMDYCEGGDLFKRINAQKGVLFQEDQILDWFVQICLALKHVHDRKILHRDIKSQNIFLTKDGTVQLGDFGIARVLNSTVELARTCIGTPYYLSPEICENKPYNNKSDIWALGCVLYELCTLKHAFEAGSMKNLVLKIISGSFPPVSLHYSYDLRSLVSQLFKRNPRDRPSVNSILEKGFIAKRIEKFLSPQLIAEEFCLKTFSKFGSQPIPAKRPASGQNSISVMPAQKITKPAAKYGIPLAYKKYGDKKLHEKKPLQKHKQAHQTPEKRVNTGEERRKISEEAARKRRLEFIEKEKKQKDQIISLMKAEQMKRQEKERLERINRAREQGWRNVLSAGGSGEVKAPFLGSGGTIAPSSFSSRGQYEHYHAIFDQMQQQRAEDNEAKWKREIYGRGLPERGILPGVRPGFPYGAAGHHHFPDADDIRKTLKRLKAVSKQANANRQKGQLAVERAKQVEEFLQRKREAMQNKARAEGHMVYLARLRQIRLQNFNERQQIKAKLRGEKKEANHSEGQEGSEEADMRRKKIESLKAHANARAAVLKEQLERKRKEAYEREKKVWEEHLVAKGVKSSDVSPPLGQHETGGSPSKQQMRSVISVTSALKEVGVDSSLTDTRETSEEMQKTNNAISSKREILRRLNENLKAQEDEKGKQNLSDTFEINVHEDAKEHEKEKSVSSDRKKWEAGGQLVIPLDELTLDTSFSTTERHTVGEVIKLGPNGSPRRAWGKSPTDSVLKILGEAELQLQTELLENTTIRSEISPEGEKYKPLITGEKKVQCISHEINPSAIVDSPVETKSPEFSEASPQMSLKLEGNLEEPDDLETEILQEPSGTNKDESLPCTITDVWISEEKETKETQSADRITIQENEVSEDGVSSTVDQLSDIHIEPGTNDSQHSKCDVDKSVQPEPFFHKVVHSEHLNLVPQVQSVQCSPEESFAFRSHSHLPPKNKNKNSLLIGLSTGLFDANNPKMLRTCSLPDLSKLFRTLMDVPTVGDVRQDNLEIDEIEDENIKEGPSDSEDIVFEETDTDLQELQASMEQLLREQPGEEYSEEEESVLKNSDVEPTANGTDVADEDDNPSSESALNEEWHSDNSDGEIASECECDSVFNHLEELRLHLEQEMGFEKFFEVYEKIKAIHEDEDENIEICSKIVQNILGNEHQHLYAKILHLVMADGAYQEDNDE
The conditions noted are these: at 0.1 µM.

Assay [3] has as its target T2, Serine/threonine-protein kinase Nek1 (Homo sapiens). The settings on record: at 1 µM.
The target in assay [4] is T3, Serine/threonine-protein kinase Nek2 (Homo sapiens) (UniProt P51955).
T3 sequence (whole entry): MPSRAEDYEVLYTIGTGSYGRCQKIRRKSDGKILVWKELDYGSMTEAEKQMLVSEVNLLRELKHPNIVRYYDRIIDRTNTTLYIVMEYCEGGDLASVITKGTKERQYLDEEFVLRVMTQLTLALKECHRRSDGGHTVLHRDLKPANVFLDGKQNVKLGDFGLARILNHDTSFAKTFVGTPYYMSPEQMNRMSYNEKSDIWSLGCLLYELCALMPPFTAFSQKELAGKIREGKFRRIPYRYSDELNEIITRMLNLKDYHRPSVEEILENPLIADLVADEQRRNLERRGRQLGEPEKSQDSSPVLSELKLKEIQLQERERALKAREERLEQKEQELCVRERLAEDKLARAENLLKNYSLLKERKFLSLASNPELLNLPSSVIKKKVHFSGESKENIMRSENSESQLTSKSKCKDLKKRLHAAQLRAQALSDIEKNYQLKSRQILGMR
The conditions noted are these: at 0.1 µM.

Assay [5] deals with T3, Serine/threonine-protein kinase Nek2 (Homo sapiens). The settings on record: at 1 µM.
The target in assay [6] is Serine/threonine-protein kinase Nek6 (Homo sapiens) (UniProt Q9HC98). The settings on record: at 0.1 µM.
Chain of Serine/threonine-protein kinase Nek6 (Homo sapiens) (Q9HC98 whole entry): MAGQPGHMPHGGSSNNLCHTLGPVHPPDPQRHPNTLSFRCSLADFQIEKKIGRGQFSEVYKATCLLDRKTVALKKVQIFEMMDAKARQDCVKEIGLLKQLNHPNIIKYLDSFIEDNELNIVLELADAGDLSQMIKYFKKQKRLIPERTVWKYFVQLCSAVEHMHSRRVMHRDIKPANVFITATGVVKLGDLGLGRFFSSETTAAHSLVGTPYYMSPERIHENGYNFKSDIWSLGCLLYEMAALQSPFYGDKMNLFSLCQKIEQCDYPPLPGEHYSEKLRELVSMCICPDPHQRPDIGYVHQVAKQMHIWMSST
Assay [7] has the same target. The conditions noted are these: at 1 µM.
Assay [8] addresses Serine/threonine-protein kinase Nek7 (Homo sapiens) (UniProt Q8TDX7). The conditions noted are these: at 0.1 µM.
The target is the same in assay [9]. The settings on record: at 1 µM.
Assay [10] concerns the target T4, Serine/threonine-protein kinase Nek9 (Homo sapiens) (UniProt Q8TD19).
T4 sequence (whole entry): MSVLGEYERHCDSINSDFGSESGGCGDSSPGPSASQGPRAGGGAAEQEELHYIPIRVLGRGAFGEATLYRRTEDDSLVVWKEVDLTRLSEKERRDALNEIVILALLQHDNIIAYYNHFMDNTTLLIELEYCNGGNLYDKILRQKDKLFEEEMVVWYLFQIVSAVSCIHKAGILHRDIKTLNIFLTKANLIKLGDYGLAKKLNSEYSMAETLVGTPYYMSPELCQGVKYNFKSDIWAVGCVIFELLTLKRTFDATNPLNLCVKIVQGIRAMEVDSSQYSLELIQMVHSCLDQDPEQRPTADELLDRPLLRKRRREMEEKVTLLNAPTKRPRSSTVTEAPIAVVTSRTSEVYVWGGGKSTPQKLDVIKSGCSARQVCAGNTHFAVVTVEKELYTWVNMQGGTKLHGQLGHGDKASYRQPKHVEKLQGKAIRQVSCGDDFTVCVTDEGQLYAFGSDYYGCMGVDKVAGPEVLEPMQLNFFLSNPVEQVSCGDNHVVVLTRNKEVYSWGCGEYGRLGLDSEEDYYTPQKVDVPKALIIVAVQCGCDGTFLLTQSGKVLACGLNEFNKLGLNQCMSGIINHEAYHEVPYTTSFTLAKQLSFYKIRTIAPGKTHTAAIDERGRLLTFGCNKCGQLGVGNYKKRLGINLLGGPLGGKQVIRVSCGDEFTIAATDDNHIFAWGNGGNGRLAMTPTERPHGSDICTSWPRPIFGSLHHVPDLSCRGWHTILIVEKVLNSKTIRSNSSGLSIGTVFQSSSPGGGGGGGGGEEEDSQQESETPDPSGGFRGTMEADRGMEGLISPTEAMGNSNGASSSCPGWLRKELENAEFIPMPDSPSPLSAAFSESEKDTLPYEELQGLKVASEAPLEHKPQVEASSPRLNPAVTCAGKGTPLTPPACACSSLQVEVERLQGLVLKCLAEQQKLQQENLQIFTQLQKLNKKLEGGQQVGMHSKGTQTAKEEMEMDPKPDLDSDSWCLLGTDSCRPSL
The conditions noted are these: at 0.1 µM.

Assay [11] addresses T4, Serine/threonine-protein kinase Nek9 (Homo sapiens). The settings on record: at 1 µM.
In assay [12] the target is Serine/threonine-protein kinase PLK1 (Homo sapiens) (UniProt P53350). The conditions noted are these: at 0.1 µM.
Chain of Serine/threonine-protein kinase PLK1 (Homo sapiens) (P53350 whole entry): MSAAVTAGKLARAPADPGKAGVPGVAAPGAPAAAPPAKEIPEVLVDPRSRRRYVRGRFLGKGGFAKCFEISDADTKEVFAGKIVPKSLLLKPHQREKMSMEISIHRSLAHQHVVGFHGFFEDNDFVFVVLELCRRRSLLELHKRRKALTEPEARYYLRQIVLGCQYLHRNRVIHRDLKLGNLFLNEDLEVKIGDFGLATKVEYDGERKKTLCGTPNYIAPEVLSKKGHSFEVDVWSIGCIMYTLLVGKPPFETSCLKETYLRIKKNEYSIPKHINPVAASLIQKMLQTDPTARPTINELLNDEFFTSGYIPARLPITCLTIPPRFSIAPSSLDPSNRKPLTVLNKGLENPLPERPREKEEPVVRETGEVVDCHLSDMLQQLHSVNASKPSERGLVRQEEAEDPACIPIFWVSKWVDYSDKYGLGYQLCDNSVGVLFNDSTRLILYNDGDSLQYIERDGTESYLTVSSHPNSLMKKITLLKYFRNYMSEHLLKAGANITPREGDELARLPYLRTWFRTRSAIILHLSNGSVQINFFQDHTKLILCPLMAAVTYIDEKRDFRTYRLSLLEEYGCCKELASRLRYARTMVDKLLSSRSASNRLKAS
The target is the same in assay [13]. The settings on record: at 1 µM.
Assay [14] concerns the target T5, Dual specificity protein kinase TTK (Homo sapiens) (UniProt P33981).
T5 sequence (whole entry): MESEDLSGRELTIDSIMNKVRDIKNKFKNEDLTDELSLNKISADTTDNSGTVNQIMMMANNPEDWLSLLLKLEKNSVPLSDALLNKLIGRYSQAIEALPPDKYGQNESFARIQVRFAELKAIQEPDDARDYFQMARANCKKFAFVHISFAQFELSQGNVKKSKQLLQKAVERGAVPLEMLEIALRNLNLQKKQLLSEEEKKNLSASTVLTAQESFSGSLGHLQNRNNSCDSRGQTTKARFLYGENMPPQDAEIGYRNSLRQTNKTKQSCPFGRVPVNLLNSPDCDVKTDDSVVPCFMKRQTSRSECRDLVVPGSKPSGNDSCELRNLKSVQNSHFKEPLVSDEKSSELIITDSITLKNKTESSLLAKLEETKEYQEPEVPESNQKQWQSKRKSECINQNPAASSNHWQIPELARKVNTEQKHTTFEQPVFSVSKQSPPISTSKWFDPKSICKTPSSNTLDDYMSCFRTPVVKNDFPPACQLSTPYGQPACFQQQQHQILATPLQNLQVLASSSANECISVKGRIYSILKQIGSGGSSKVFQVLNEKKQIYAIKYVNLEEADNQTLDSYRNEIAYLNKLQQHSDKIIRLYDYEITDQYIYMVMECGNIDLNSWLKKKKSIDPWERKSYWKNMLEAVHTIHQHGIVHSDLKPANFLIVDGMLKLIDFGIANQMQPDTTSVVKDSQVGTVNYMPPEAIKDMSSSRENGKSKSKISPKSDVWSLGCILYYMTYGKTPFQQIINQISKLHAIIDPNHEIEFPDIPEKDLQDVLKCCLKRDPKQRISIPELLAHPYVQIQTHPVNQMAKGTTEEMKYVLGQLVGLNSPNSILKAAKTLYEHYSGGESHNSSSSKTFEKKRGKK
The settings on record: at 0.1 µM.

The test system of assay [15] is T6, Receptor-type tyrosine-protein kinase FLT3 (Homo sapiens), P36888 [D835Y].
T6 sequence (whole entry): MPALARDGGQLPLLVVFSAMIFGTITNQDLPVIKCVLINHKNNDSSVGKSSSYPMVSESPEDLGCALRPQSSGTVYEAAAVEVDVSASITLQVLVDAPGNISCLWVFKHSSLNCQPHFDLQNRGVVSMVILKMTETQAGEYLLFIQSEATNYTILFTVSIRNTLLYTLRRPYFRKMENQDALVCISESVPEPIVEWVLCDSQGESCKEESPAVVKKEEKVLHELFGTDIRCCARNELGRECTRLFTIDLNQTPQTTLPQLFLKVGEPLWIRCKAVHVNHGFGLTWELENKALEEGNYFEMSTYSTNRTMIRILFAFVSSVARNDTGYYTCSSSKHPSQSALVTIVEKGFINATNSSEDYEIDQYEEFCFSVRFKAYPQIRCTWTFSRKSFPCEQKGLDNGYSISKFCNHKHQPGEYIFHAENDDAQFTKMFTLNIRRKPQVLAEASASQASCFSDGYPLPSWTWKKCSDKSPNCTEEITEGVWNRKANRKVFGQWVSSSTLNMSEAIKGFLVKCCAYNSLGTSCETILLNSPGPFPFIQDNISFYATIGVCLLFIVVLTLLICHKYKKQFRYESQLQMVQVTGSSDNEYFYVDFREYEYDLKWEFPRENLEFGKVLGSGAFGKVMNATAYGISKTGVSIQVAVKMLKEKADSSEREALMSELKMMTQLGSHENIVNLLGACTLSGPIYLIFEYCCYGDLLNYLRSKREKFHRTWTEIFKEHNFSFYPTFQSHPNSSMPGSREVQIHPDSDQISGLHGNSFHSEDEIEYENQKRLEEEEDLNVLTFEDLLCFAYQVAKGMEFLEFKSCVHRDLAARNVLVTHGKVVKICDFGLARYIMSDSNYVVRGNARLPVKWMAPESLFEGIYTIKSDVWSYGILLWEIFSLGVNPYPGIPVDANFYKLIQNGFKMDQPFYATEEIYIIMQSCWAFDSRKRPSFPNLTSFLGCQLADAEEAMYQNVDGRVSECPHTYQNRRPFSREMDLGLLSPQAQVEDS
The conditions noted are these: at 1 µM.

The target in assay [16] is Vascular endothelial growth factor receptor 3 (Homo sapiens) (UniProt P35916). The conditions noted are these: at 0.1 µM.
Chain of Vascular endothelial growth factor receptor 3 (Homo sapiens) (P35916 whole entry): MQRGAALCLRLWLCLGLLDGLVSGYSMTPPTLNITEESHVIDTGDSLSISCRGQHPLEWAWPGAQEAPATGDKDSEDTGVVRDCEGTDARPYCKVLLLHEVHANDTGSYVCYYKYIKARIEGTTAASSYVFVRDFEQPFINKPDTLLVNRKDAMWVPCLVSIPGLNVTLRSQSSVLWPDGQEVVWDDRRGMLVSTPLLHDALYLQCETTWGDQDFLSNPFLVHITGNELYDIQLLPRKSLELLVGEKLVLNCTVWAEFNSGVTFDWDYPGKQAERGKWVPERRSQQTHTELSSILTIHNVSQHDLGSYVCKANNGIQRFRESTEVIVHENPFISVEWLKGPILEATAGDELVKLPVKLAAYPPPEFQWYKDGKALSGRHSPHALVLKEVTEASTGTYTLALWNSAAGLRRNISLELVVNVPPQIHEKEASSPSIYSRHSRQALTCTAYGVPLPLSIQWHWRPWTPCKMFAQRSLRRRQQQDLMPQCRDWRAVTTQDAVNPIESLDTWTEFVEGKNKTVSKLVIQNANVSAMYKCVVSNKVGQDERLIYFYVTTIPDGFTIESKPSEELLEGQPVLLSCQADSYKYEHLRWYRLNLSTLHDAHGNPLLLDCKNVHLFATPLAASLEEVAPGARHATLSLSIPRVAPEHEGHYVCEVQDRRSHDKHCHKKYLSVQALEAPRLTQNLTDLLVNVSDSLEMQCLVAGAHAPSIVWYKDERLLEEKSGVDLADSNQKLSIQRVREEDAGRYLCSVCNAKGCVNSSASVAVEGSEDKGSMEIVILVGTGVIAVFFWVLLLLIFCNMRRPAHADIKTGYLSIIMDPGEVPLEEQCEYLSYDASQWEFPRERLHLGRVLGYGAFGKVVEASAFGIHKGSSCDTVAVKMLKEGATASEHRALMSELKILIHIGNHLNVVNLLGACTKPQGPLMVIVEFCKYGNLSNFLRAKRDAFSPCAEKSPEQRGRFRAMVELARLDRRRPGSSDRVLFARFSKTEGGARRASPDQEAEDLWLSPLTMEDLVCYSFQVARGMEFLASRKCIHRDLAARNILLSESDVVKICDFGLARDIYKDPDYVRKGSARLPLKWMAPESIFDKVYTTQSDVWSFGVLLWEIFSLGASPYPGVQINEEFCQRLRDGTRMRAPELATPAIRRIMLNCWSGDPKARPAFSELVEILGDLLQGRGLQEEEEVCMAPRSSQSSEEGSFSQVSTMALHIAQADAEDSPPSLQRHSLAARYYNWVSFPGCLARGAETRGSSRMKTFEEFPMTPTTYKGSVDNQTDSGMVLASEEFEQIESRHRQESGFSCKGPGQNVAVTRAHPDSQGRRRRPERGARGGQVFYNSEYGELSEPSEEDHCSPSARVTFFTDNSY
For assay [17] the target is unchanged. The settings on record: at 1 µM.
For assay [18], the target named is Macrophage colony-stimulating factor 1 receptor (Homo sapiens) (UniProt P07333). The conditions noted are these: at 0.1 µM.
Chain of Macrophage colony-stimulating factor 1 receptor (Homo sapiens) (P07333 whole entry): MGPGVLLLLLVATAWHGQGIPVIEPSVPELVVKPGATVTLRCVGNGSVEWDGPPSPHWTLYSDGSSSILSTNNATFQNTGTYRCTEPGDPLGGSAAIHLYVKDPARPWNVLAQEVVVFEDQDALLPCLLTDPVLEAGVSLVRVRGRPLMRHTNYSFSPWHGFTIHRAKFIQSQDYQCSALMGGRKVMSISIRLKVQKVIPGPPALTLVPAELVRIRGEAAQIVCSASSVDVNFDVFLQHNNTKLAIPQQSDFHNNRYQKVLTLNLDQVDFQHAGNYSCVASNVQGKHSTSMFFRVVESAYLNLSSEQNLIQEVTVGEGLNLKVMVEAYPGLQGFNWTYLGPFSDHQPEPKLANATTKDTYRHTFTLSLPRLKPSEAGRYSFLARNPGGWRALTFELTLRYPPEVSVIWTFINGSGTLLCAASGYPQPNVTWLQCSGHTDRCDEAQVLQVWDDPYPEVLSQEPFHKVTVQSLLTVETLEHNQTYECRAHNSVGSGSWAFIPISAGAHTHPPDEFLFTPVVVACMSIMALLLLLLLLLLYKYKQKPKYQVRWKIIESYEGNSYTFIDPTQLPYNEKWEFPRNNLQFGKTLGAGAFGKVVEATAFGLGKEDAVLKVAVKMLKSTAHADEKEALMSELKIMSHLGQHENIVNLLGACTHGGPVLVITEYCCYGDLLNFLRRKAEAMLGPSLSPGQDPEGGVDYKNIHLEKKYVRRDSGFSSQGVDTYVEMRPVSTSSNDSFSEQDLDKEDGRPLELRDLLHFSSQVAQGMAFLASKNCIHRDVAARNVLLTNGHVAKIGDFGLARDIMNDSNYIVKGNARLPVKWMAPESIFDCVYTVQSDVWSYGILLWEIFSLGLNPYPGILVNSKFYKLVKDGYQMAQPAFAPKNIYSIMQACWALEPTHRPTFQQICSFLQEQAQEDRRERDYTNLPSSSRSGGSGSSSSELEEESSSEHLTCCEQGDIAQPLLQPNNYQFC
Assay [19] has the same target. The settings on record: at 1 µM.
Assay [20] concerns the target Tyrosine-protein kinase Fyn (Homo sapiens) (UniProt P06241). The settings on record: at 0.1 µM.

The structures appear in SMILES notation.

The results in this text go back to ChEMBL document CHEMBL1961873, “Compounds: GSK PKIS; Assays: Nanosyn kinase panel” (2012).

Chain of Serine/threonine-protein kinase Nek7 (Homo sapiens) (Q8TDX7 whole entry, looked up): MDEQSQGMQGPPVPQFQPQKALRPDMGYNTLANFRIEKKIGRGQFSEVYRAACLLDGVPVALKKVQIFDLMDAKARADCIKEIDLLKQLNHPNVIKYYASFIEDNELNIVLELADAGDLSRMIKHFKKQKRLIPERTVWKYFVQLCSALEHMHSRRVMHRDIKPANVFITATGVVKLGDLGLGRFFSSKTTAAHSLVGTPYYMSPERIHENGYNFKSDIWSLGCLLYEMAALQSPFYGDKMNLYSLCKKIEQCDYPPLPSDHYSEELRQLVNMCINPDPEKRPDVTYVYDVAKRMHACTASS
Chain of Tyrosine-protein kinase Fyn (Homo sapiens) (P06241 2-537 limits assumed): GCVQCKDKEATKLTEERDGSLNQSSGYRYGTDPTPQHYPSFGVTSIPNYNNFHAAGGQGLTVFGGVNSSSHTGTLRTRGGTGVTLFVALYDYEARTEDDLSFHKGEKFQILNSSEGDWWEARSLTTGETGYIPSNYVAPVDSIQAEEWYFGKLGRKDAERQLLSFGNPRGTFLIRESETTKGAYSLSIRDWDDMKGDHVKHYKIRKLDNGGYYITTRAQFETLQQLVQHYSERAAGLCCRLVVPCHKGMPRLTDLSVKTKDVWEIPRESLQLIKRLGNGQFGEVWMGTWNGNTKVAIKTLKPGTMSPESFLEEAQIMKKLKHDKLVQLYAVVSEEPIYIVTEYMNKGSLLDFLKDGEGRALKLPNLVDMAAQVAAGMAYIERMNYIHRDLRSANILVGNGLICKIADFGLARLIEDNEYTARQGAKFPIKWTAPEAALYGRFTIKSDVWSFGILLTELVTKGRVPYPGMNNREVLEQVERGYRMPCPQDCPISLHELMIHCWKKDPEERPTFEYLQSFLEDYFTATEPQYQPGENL

In general, inhibition refers to the relative decrease from the control value, in per cent. As for `COc1cc2ncnc(Nc3ccc4c(cnn4Cc4ccccc4)c3)c2cc1OC`, the inhibition was 4.31% in [1]; 1.6% in assay [2]; 0.76% in assay [3]; 2.52% in assay [4]; -2.69% in [5]; 9.32% in assay [6]. Also, the inhibition in assay [7] is 3.49%; in [8], 0.26%; in assay [9], 6.18%; in assay [10], 6.67%; in assay [11], 8.26%; in assay [12], 3.61%. For the same compound, the inhibition is 3.2% in assay [13]; 10.4% in assay [14]; 2.33% in assay [15]; 4.91% in assay [16]; 15% in assay [17]; -1.86% in assay [18]. Further, the inhibition stood at 3.16% in assay [19] and 7.78% in assay [20].
